Screening data (PubChem)
Sampled rows, rich in hits. Any-hit rate of the full collection: about 2.6%.
pPAFAH inh – pPAFAH enzyme inhibitors, primary screen, biochemical, fluorescence polarization, human | inhibition, % at 3.39 µM | Platelet-activating factor acetylhydrolase (Homo sapiens), Q13093 | 330,000 compounds, 1.5% hits | recombinant pPAFAH, FP-rhodamine probe fluorescence polarization;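 active = inhibition above the mean inhibition across the screen plus 3 SD, cut at about 25% in these data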;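 note: inhibitors block binding of the rhodamine activity-based probe so polarization drops; 0% = enzyme with DMSO and 100% = wells lacking pPAFAH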
PAFAH1B3 inh – PAFAH1B3 enzyme inhibitors, primary screen, biochemical, fluorescence polarization, human; Platelet-activating factor acetylhydrolase IB subunit alpha1 (Homo sapiens), Q15102; recombinant PAFAH1B3, FP-rhodamine probe; inhibition, % at 3.39 µM; 340,000 compounds, 0.28% hits; AID 492972, 2010;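 active = inhibition above the screen-wide average of all tested compounds plus 3 SD, cut at about 25% in these data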;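 note: 0% = enzyme with DMSO only and 100% = wells lacking PAFAH1B3 protein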
PAFAH2 inh – PAFAH2 enzyme inhibitors, primary screen, biochemical, fluorescence polarization, human; Platelet-activating factor acetylhydrolase 2, cytoplasmic (Homo sapiens), Q99487; recombinant PAFAH2, FP-rhodamine activity probe; inhibition, % at 3.39 µM; 340,000 compounds, 0.99% hits;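 active = inhibition above the mean over all tested compounds plus 3 SD, cut at about 30% in these data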;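 note: inhibitors block probe labeling of enzyme so polarization drops; 0% = enzyme with DMSO and 100% = wells lacking PAFAH2 protein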
PAFAH1B2 FP inh – PAFAH1B2 enzyme inhibitors, primary screen, biochemical, fluorescence polarization, human | recombinant PAFAH1B2, FP-rhodamine activity probe | inhibition, % at 3.39 µM | Platelet-activating factor acetylhydrolase IB subunit alpha2 (Homo sapiens), P68402 | 340,000 compounds, 1.2% hits;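 active = inhibition above the mean of all tested compounds plus 3 SD, cut at about 24% in these data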;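 note: 0% = enzyme with DMSO and 100% = wells lacking PAFAH1B2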
PKA-R2B act – activators of PKA-R2B holoenzyme, primary screen, biochemical, fluorescence polarization, Cy5-IP20, human. PKA-R2B holoenzyme dissociation; R2B truncated from residue 108, S112A mutant; 0% DMSO only, 100% 113 µM cGMP. activation, % at 11.4 µM. 340,000 compounds, 0.079% hits. AID 504700, 2011;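 active = activation above a cutoff set at the mean over all compounds plus 3 SD, cut at about 18% in these data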;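 note: higher means more holoenzyme dissociation and a rise in polarization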
Target sequence (P31323 whole entry, looked up, other chains not shown, the tested form may be a part): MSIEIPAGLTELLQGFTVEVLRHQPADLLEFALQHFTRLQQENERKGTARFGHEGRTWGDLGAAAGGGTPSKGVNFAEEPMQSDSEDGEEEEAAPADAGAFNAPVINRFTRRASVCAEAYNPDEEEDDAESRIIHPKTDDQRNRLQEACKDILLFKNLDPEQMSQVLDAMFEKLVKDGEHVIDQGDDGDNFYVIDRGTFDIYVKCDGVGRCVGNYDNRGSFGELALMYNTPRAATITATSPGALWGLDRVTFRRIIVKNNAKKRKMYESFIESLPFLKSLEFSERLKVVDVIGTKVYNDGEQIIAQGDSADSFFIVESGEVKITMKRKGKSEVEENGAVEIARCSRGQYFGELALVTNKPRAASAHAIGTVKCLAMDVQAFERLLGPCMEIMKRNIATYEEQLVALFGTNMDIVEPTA
PKA-R1A activ – activators of PKA-R1A holoenzyme, primary screen, biochemical, fluorescence polarization, Cy5-IP20, bovine R1A, mouse PKAc | PKA-R1A dissociation; scaled: DMSO 0%, 113 µM cGMP 100% | activation, % at 11.4 µM | 340,000 compounds, 0.083% hits;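 active = percent activation above the mean of all tested compounds plus 3 SD, cut at about 19% in these data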;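 note: higher means more PKAc released from R1A so a rise in polarization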
* hit, by the source's call; / = not tested or not shown.

SMILES	pPAFAH inh	PAFAH1B3 inh	PAFAH2 inh	PAFAH1B2 FP inh	PKA-R2B act	PKA-R1A activ
N#Cc1cccc(C(=O)OCC(=O)NCc2ccco2)c1	-8	7	13	0	2	-8
NS(=O)(=O)c1ccc(-c2ccc(C=O)o2)cc1	4	/	/	/	/	/
COc1ccc(C(C#N)=Cc2cccc(OC)c2OC)cc1	/	/	/	/	-17	-2
COc1cccc(CN(C)C(=O)c2ccc(S(=O)(=O)Nc3cccc(C)c3C)cc2)c1OC	/	/	/	/	-9	-2
CC1CCc2sc(C(=O)N3CCN(c4ncccn4)CC3)cc2C1 (stereo not drawn)	28*	-7	5	0	5	-4
CC1CCCC(C)N1C(=O)COC(=O)c1cncc(Br)c1 (stereo not drawn)	0	10	2	7	-3	-4
N#CC(=C1C=CC(=NO)C(Cl)=C1)c1ccc(Cl)cc1	/	8	7	38*	-3	-6
Cc1ccccc1NC(=O)COC(=O)C1=COCCO1	0	7	21	3	0	-5
CC/C(=N\OC(=O)c1ccc(OC(C)C)cc1)c1ccc(C)cc1	29*	0	9	1	0	0
CC1=NN(c2nc(-c3ccc(F)cc3)cs2)C(=O)C1	30*	4	14	5	2	-6
Cc1ccc(SCC(=O)OCC(=O)N(C)CC(=O)Nc2ccc(F)cc2)cc1	27*	3	-11	44*	-13	-8
COc1ccc(-c2ccc3c(N)c(C(=O)c4cccc(OC)c4)sc3n2)cc1	34*	0	2	-2	3	5
O=C1c2cccc3c(O)ccc(c23)C(=O)N1c1ccc(Cl)cc1	28*	27*	42*	17	1	-2
O=C(CNc1ccc2c(c1)OCO2)N/N=C\c1cn(Cc2ccccc2)c2ccccc12	30*	4	-9	4	-9	-3
O=C1[C@@H](Oc2ccccc2)[C@@H](c2cccnc2)N1c1ccccc1	1	5	4	5	-1	-1
Cc1ccc(CSCC(=O)Nc2ccc(N3CCOCC3)cc2N2CCOCC2)cc1	-5	11	2	4	1	-4
Cc1ccc([C@H]2C(C(=O)O)=C[C@@H](C(C)(C)C)N2S(=O)(=O)c2ccc(C)cc2)cc1	2	1	5	24*	-3	1
Cc1ccccc1-c1nc2sc3c(c2c(=O)n1N)CCCC3	-5	6	4	1	-3	-10
COc1ccc(C(CNC(=O)COc2ccc(F)cc2Cl)N2CCOCC2)cc1 (stereo not drawn)	/	2	-2	1	-2	-9
C[C@H]1CN([C@@H](C)CO)C(=O)c2cc(Br)cnc2O[C@H]1CN(C)Cc1ccc(Oc2ccccc2)cc1	/	/	/	/	-3	-5
COc1cc(NC(=O)CSCc2ccc(Cl)cc2Cl)c(C(=O)O)cc1OC	1	-2	11	2	-7	2
